Laboratory results published in PubChem BioAssay (Tox21).
Records with an inconclusive call do not appear. The source made the active and inactive calls. Unless noted, the call rests on the fitted dose curve.

What was measured:
[1] = qHTS assay to identify small molecule agonists of the vitamin D receptor (VDR) signaling pathway - cell viability counter screen (AID 743224; active means well fitted curve in the direction sought with a large enough effect in the repeat runs; an effect the other way counts as inactive or inconclusive; further: series mostly up to about 63 µM; nearly all actives have a fitted effect of over 50% in size)
Outline: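 CellTiter-Glo viability readout on VDR-bla cells, measured after 16 h of compound treatment at 37C in the same wells.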

[2] = qHTS assay to identify small molecule antagonists of the vitamin D receptor (VDR) signaling pathway - cell viability counter screen (AID 743225; active means well fitted curve in the direction sought with a large enough effect in the repeat runs; an effect the other way counts as inactive or inconclusive; further: nearly all actives have a fitted effect of over 50% in size)
Outline: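 Compounds were pinned onto VDR-bla HEK 293T cells together with 1-alpha,25-dihydroxyvitamin D3 at 3 nM final. After 16 h at 37C and 5% CO2 plus the reporter readout, cell viability was measured by CellTiter-Glo luminescence (30 min, room temperature).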

[3] = qHTS assay to identify small molecule agonists of the NFkB signaling pathway (AID 1159509; active means well fitted curve in the direction sought with a large enough effect in the signal ratio in the repeat runs, not every such curve was filed as active; the % refers to the signal ratio; further: series mostly up to about 61 µM)
Outline: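 Readout: FRET fluorescence, 405 nm excitation, 460/530 nm emission; beta-lactamase expression disrupts FRET. Cells: ME-180 stably carrying NF-kB-driven bla reporter. Compound exposure 5 hr, 37 C, 5% CO2.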

[4] = qHTS assay to identify small molecule agonists of the NFkB signaling pathway - cell viability counter screen (AID 1159515); further: series mostly up to about 61 µM; nearly all actives have a fitted effect of over 55% in size
Outline: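 Tox21 library compounds were tested for cytotoxicity against NFkB-bla ME-180 cells during a 5 hr exposure at 37 C. CellTiter-Glo luminescence served as the viability read-out.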

[5] = qHTS assay to identify small molecule agonists of the endoplasmic reticulum stress response signaling pathway (AID 1159516; active means well fitted activation curve with a large enough effect in the signal ratio in the repeat runs, not every such curve was filed as active; the % refers to the signal ratio)
Outline: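 Fluorescence at 460 and 530 nm (405 nm excitation) reports beta-lactamase from an ER stress response element in HeLa cells treated 5 hr at 37 C.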

[6] = qHTS assay to identify small molecule agonists of the endoplasmic reticulum stress response signaling pathway - cell viability counter screen (AID 1159517); further: series mostly up to about 61 µM; nearly all actives have a fitted effect of over 50% in size
Outline: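 Cytotoxicity of test compounds toward ESRE-bla HeLa cells was assessed after 5 hr exposure. The luminescent CellTiter-Glo signal was measured 30 min after reagent addition.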

[7] = qHTS assay to identify small molecule antagonists of the retinoid-related orphan receptor gamma (ROR-gamma) signaling pathway - cell viability counter screen (AID 1159520; active means well fitted curve in the direction sought with a large enough effect in the repeat runs; an effect the other way counts as inactive or inconclusive; further: nearly all actives have a fitted effect of over 50% in size)
Outline: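 Tet-on ROR gamma CHO cells (1,000/well) were plated 4 hr, given compounds in DMSO for 2 hr at 37 C, then induced with 1 uM final doxycycline for 16 hr. Viability was read as ATP by CellTiter-Glo luminescence after 30 min.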

[8] = target: Nuclear receptor ROR-gamma (Homo sapiens) (UniProt P51449); experiment: qHTS assay to identify small molecule antagonists of the retinoid-related orphan receptor gamma (ROR-gamma) signaling pathway (AID 1159521; active means well fitted curve in the direction sought with a large enough effect in the repeat runs; an effect the other way counts as inactive or inconclusive)
Outline: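 Test compounds were applied to Tet-on RORγ CHO cells 2 h ahead of doxycycline hyclate (1 uM final). Luciferase reporter activity was quantified by luminescence after 16 h at 37 C and 5% CO2.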

[9] = qHTS assay to identify small molecule agonists of the AP-1 signaling pathway - cell viability counter screen (AID 1159525); further: nearly all actives have a fitted effect of over 55% in size
Outline: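 Each titration point was normalised to DMSO and tetra n-octyl ammonium bromide controls. The read was Cell Titer Glo luminescence after 30 min at RT, following 5 h compound exposure of ME-180 AP-1-bla cells at 37 °C.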

[10] = qHTS assay to identify small molecule agonists of the AP-1 signaling pathway (AID 1159526)

Measured: Potency

CCCC(C)CO (configuration not stated)
inactive: all assays above

CCC(=O)Nc1cccc(N)c1
inactive: all assays above

CC(C=O)Cc1ccc(C(C)C)cc1 (configuration not stated)
inactive: all assays above

OC[C@H]1O[C@@H]2O[C@H]3[C@H](O)[C@@H](O)[C@@H](O[C@H]4[C@H](O)[C@@H](O)[C@@H](O[C@H]5[C@H](O)[C@@H](O)[C@@H](O[C@H]6[C@H](O)[C@@H](O)[C@@H](O[C@H]7[C@H](O)[C@@H](O)[C@@H](O[C@H]8[C@H](O)[C@@H](O)[C@@H](O[C@H]9[C@H](O)[C@@H](O)[C@@H](O[C@H]1[C@H](O)[C@H]2O)O[C@@H]9CO)O[C@@H]8CO)O[C@@H]7CO)O[C@@H]6CO)O[C@@H]5CO)O[C@@H]4CO)O[C@@H]3CO
inactive: all assays above

NCCNC(=O)c1ccc(Cl)cn1
inactive: all assays above

COC(=O)C1=C(C)NC(C)=C(C(=O)OCC(C)=O)C1c1ccccc1[N+](=O)[O-] (configuration not stated)
inactive: all assays above

CCN(CC)C(=O)c1ccc(O)c(OC)c1
inactive: all assays above

CCCCCCCCCCCl
inactive: all assays above

NS(=O)(=O)c1cc2c(cc1C(F)(F)F)NC(Cc1ccccc1)NS2(=O)=O (configuration not stated)
inactive: all assays above

O=c1[nH]c(=O)n([C@H]2O[C@H](CO)[C@@H](O)[C@@H]2O)cc1/C=C\Br
inactive: all assays above

CCCc1ccc(N)cc1
inactive: all assays above

CC1=CC(=O)CCC1
inactive: all assays above

CCCCCCCCCCCCCCC
inactive: all assays above

C1C2OC2C2C1C1CC2C2OC12 (configuration not stated)
inactive: all assays above

C=CCSCC1Nc2cc(Cl)c(S(N)(=O)=O)cc2S(=O)(=O)N1 (configuration not stated)
inactive: all assays above

COc1cc(O)cc(O)c1
inactive: all assays above

O=C(CCOCCOCCOCCOCCC(=O)Nc1c(I)cc(I)c(C(=O)O)c1I)Nc1c(I)cc(I)c(C(=O)O)c1I
inactive: all assays above

CC(=O)NC(Cc1ccccc1)C(=O)O (configuration not stated)
inactive: all assays above

O=C(O)CCNC(=O)c1ccc(N=Nc2ccc(O)c(C(=O)O)c2)cc1
inactive: all assays above

Cn1cnc2c(=O)[nH]c(N)nc21
inactive: all assays above

COc1cc(CCC(C)=O)ccc1O
inactive: all assays above

COc1nc(C)nc(N)n1
inactive: all assays above

CCCCCCCCCCCCCCCCCC(=O)OCCCCCCCCCCCCCC(C)C
inactive: all assays above

COC(=O)[C@H]1[C@H]2C[C@@H]3c4[nH]c5cc(OC)ccc5c4CCN3C[C@H]2C[C@@H](OC(=O)COc2ccc(OC)cc2)[C@@H]1OC
inactive: all assays above

Nc1nc(F)nc2c1ncn2[C@@H]1O[C@H](CO)[C@@H](O)[C@@H]1O
inactive: all assays above

NC(=O)c1ncn([C@@H]2O[C@H](CO)[C@@H](O)[C@H]2O)c1N
inactive: all assays above

CC(C)=CCC/C(C)=C/C(=O)O
inactive: all assays above

O=C(O)c1cccc(C(=O)O)n1
inactive: all assays above

CCCCCCOC(=O)c1ccccc1O
inactive: all assays above

CC(C)(O)C(=O)c1ccc(OCCO)cc1
inactive: all assays above

NC(=O)c1c(Cl)cccc1Cl
inactive: all assays above

CCO[Si](CCCN=C=O)(OCC)OCC
inactive: all assays above

CC(C)[N+](C)(C)CC(O)COc1cccc2ccccc12 (configuration not stated)
inactive: all assays above

CCCCCC[C@@H](CCC)C(=O)O
inactive: all assays above

C(=C(c1ccccc1)c1ccccc1)c1ccccc1
not listed: [1]
inactive: all other assays above

OC/C=C/c1ccccc1
not listed: [8]
inactive: all other assays above

CC(C)CCOC(=O)CC(C)C
inactive: all assays above

CCN1CCN(c2cc3c(cc2F)c(=O)c(C(=O)O)cn3C2CC2)CC1
not listed: [2] | [7]
inactive: all other assays above

CC(C)(C)OC(=O)N1C[C@@H](F)C[C@H]1C(=O)O
inactive: all assays above

CC(C)CCCC(C)CCCC(C)CCCCC(C)CCCC(C)CCCC(C)C (configuration not stated)
not listed: [1]
inactive: all other assays above

OCc1ccccn1
not listed: [1]
inactive: all other assays above

O=C1OC(=O)c2cc([N+](=O)[O-])ccc21
inactive: all assays above

Cc1nc(-c2ccc(OCC(C)C)c(C#N)c2)sc1C(=O)O
inactive: all assays above

COCCOC(=O)CC#N
inactive: all assays above

CN1[C@@H]2CC[C@H]1CC(NC(=O)n1c(=O)[nH]c3ccccc31)C2 (some centres not stated)
inactive: all assays above

C=C(C)C(=O)NCCC[N+](C)(C)C
inactive: all assays above

Cc1ncc(CSSCc2cnc(C)c(O)c2CO)c(CO)c1O
inactive: all assays above

CCCCN(CCO)CCO
inactive: all assays above

C#CC(O)C(CC)CCCC (configuration not stated)
not listed: [2] | [7]
inactive: all other assays above
